These results are taken from PubChem BioAssay AID720541 (National Center for Advancing Translational Sciences (NCATS), 2013).

SMILES strings stand for the structures. Screen size: about 1,300 compounds; about 420 (32%) were called active. Not shown: some 32% with an inconclusive outcome. The call rests on the fitted dose curve; in most records, active means well fitted inhibition curve with a large enough effect; inconclusive means small, poorly fitted or top-dose-only effect; inactive means no such curve, though single readings can be large or run the other way. This is one part of the list.
Potency means the concentration at half of the fitted maximal effect.

In this test the target is C-terminal-binding protein 1 (Homo sapiens) (UniProt Q13363). The test is described as follows: qHTS for Inhibitors of the Phosphatase Activity of Eya2: Carboxyl-terminal binding protein (CtBP) Counterscreen for Cherry-picked Compounds. Further: nearly all actives have a fitted effect of over 65% in size. Conditions: purified protein-protein binding, AlphaScreen, 3 h; series mostly up to 46.1 µM. A digest of the protocol: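 Cherry-picked compounds (final 2.5 nM–46 uM) were incubated 2 h at RT with 25 nM CtBP-6xHIS and 25 nM GST-E1A. Alpha beads (20 ug/mL) were then added for 1 h, light-protected; DMSO and E1A peptide inhibitor wells set the normalization.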
Background: In qHTS, concentration-response curves come from the screen itself.
For `CN(C)c1ccc2nc3ccc(=[N+](C)C)cc-3sc2c1`, the Potency result is “inactive”.

With `O=C(Cc1cccs1)Nc1ccc2c(c1)C(=O)OC2`, the Potency result was “inactive”.

With `CCOC(=O)CNC(=O)C1CCCN(c2ncccn2)C1` (stereo not drawn), the Potency entry is “inactive”.

In the case of `Cc1ccc(-c2nnc(Nc3ccc4c(c3)OCO4)c3ccccc23)cc1S(N)(=O)=O`, the Potency result is “inactive”.

Consider `N#C/C(=C\c1ccc(-c2ccc(C(=O)O)cc2)o1)C(=O)Nc1ccc(F)cc1`, for which the Potency is 7.57 µM (active).

As for `O=C(Nc1ccc2nc(-c3ccco3)c(-c3ccco3)nc2c1)N1CCCC1`, the Potency is 16.9 µM (active).

As for `CN(C)c1ccc(/C=C2\C=Cc3ccccc32)cc1[N+](=O)[O-]`, the Potency is 7.57 µM (active).

For `O=C(CSc1ccc2nnc(-c3ccccn3)n2n1)Nc1ccccc1F`, the Potency was 7.57 µM (active).

With `Oc1ccc(Cl)cc1CNc1cccc2cccnc12`, the Potency is 5.36 µM (active).

For `CCOC(=O)c1cnc2c(C#N)cnn2c1N`, the Potency is 10.7 µM (active).

As to `Cc1cc(O)cc(O)c1/C=N/NC(=O)c1ccc2c(c1)OCCO2`, the Potency is 8.49 µM (active).

For the compound `Cc1ccc(S(=O)(=O)NN2C(=O)/C(=C/c3cccc(F)c3)SC2=S)cc1`, the Potency result is “inactive”.

As for `Cc1cc(NC(=O)CS(=O)(=O)c2cn(Cc3cccc(Br)c3)c3ccccc23)no1`, the Potency entry was “inactive”.

Turning to `COc1ccccc1-n1c(SCC(=O)Nc2cc(C)on2)nc2c(c1=O)SCC2`, the Potency result is “inactive”.

Regarding `O=C(COc1ccccc1)Nc1nnc(-c2ccco2)o1`, the Potency was 16.9 µM (active).

Turning to `Cc1ccc(CNC(=O)C2CCN(S(=O)(=O)c3ccc4nc5c(c(C(=O)O)c4c3)CC(C)CC5)CC2)cc1` (stereo not drawn), the Potency is 10.7 µM (active).

On to `Cn1c(=O)c2cc(S(=O)(=O)Nc3cccc(F)c3)ccc2n(C)c1=O`, for which the Potency result is “inactive”.

`Brc1ccc(CSc2ccc3nnc(-c4ccccn4)n3n2)cc1`: the Potency was 13.5 µM (active).

As to `Cc1cccc(NC(=S)NC(=O)c2ccco2)n1`, the Potency was 10.7 µM (active).

Turning to `O=C(O)/C=C/C(=O)Nc1ccc2c(c1)C(=O)c1ccccc1C2=O`, the Potency is 7.57 µM (active).

In the case of `O=c1c(CO)cc(CO)cc(CO)c1O`, the Potency is 9.53 µM (active).

Turning to `COc1ccc(C(=O)Nc2nc(-c3ccccn3)cs2)cc1S(=O)(=O)N1CCOCC1`, the Potency is 1.51 µM (active).

On to `COc1cc(OC)c(OC)cc1/C=C1\C=Cc2ccccc21`, for which the Potency was 12 µM (active).

Take `CCOc1cc(/C=C2\C(=N)N3N=C(CC)SC3=NC2=O)ccc1OCCOc1ccc(NC(C)=O)cc1`: the Potency is 3.79 µM (active).

For `C[C@](N)(Cc1ccc(O)c(O)c1)C(=O)O`, the Potency result was “inactive”.

In the case of `CSc1ccc(/C=N/N2CCN(Cc3ccc(C)cc3C)CC2)cc1`, the Potency entry was “inactive”.

In the case of `Cn1c(-c2cc(Cl)ccc2O)nc2c1c(=O)[nH]c(=O)n2Cc1ccccc1`, the Potency entry was “inactive”.

Consider `COC(=O)c1c(-c2ccc3ccccc3c2)csc1NC(=O)Cc1ccc(OC)c(OC)c1`, for which the Potency result was “inactive”.

Turning to `Cc1cc(C(=O)O)ccc1-n1c(C)cc(C=C2C(=O)c3ccccc3C2=O)c1C`, the Potency result was “inactive”.

Regarding `CN1C=C/C(=C\c2cc[n+](C)c3ccccc23)c2ccccc21`, the Potency was 15.1 µM (active).

As for `CCN(CC)C(=O)c1ccc(-c2nnc(Nc3ccc(C(=O)NC)cc3)c3ccccc23)cc1`, the Potency was 16.9 µM (active).

Turning to `Clc1ccc(-n2nnnc2-c2cnc3ccccc3c2-c2ccccc2)cc1`, the Potency result is “inactive”.

For the compound `CCOC(=O)c1nc(Nc2ccc(Nc3ccccc3)cc2)c2ccccc2n1`, the Potency is 13.5 µM (active).

Regarding `Cc1c(CC(=O)NCC(=O)O)c(=O)oc2cc3occ(-c4ccccc4)c3cc12`, the Potency is 13.5 µM (active).

`Cc1c(C(=O)O)c(O)cc2c1C(=O)c1c(O)c([C@H]3O[C@H](CO)[C@@H](O)[C@H](O)[C@H]3O)c(O)c(O)c1C2=O`: the Potency is 19 µM (active).

As for `Cc1cc2nc(-c3ccco3)c(Cc3cccc(F)c3)n2c(C)c1Br`, the Potency entry is “inactive”.

As for `O=C(NNC(=O)c1cc2cc(Br)ccc2oc1=O)c1ccc(O)cc1`, the Potency entry was “inactive”.

`COc1ccc(-c2c(N)cnc(C(=O)O)c2C)c(OCc2ccccc2)c1OC`: the Potency was 12 µM (active).

Turning to `CC(=O)Nc1ccc(S(=O)(=O)NC2=C(N3CCN(Cc4ccccc4)CC3)C(=O)c3ccccc3C2=O)cc1`, the Potency was 16.9 µM (active).

As to `CCN(Cc1cccc(S(=O)(=O)O)c1)c1ccc(C(=C2C=CC(=[N+](CC)Cc3cccc(S(=O)(=O)O)c3)C=C2)c2ccc(O)cc2S(=O)(=O)O)cc1`, the Potency is 12 µM (active).

Consider `CC(C)(C)NC(=O)c1cccc(NC(=O)c2ccc(NC(=O)c3ccco3)cc2)c1`, for which the Potency result is “inactive”.

Turning to `CC1CCN(C(=O)Nc2ccc3nc(-c4ccco4)c(-c4ccco4)nc3c2)CC1`, the Potency is 15.1 µM (active).

As for `c1ccc2cc(CSCc3nc4ccccc4[nH]3)ccc2c1`, the Potency result was “inactive”.
